# Assay results as given in publication PMC11006913.
# Substitutions are numbered along the chain they refer to.
# Key:
# Experiment in all cases: PBM; 200 nM protein, PBS
# Settings in all cases: dsDNA, one strand shown
# SIX6 [1] = molecular target: T1, SIX6 (Homo sapiens, UniProt O95475 114-200, L167I)
# T1 sequence: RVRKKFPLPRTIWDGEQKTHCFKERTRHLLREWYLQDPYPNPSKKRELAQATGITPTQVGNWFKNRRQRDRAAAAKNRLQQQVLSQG
# SIX6 [2] = molecular target: T2, SIX6 (Homo sapiens, UniProt O95475 114-200, T165P)
# T2 sequence: T1 sequence with T52P, I54L
# SIX6 [3] = molecular target: T3, SIX6 (Homo sapiens, UniProt O95475 114-200, L167M)
# T3 sequence: T1 sequence with I54M
# SIX6 [4] = molecular target: T4, SIX6 (Homo sapiens, UniProt O95475 114-200, T165G)
# T4 sequence: T1 sequence with T52G, I54L
# SIX6 [5] = molecular target: T5, SIX6 (Homo sapiens, UniProt O95475 114-200, T139Q)
# T5 sequence: T1 sequence with T26Q, I54L
# SIX6 [6] = molecular target: T6, SIX6 (Homo sapiens, UniProt O95475 114-200, L167V)
# T6 sequence: T1 sequence with I54V
# SIX6 [7] = molecular target: T7, SIX6 (Homo sapiens, UniProt O95475 114-200, T165I)
# T7 sequence: T1 sequence with T52I, I54L
sequence,measurement,setting,value
CCCGGCGG,binding signal,SIX6 [1],"9.11 upbm affinity estimate (log intensity, higher = more binding, comparable within an allelic series)"
same,binding signal,SIX6 [2],"8.96 upbm affinity estimate (log intensity, higher = more binding, comparable within an allelic series)"
same,binding signal,SIX6 [3],"9 upbm affinity estimate (log intensity, higher = more binding, comparable within an allelic series)"
same,binding signal,SIX6 [4],"9.14 upbm affinity estimate (log intensity, higher = more binding, comparable within an allelic series)"
same,binding signal,SIX6 [5],"9.18 upbm affinity estimate (log intensity, higher = more binding, comparable within an allelic series)"
same,binding signal,SIX6 [6],"9.07 upbm affinity estimate (log intensity, higher = more binding, comparable within an allelic series)"
same,binding signal,SIX6 [7],"9.08 upbm affinity estimate (log intensity, higher = more binding, comparable within an allelic series)"
